The list is not random: actives were taken first. Their share in the collection is about 19%.
HT1080 IDH1KD tx – qHTS for induction of synthetic lethality in tumor cells producing 2HG: qHTS for the HT-1080-IDH1KD cell line. HT-1080 IDH1 knockdown viability, ATP luminescence, 48 h. Potency, µM (doses to about 46.1 µM), hits mostly cytotoxic. 2% of 360,000 active. AID 686971, 2013
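Viability of IDH1-knockdown HT-1080 fibrosarcoma cells was assessed by CellTiter-Glo after 48 h at 37 °C with titrated compound; concentration-effect curves were classified by fit quality and response size.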
HT1080NT lethal – qHTS for induction of synthetic lethality in tumor cells producing 2HG: qHTS for the HT-1080-NT fibrosarcoma cell line; HT-1080-NT fibrosarcoma viability, CellTiter-Glo ATP luminescence, 48 h; Potency, µM (titrated, usually from 46.1 µM), most hits filed as cytotoxic; 1.6% of 360,000 active;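 further: NT is the 2HG producing partner of a matched IDH1 knockdown line; nearly all actives have a fitted effect of over 55% in size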
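Fibrosarcoma NT cells, 750 per well in 5% FBS RPMI, were exposed to compound for 48 hours. Viability: CellTiter-Glo luminescence.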
IL-1B inflam inh – qHTS for Inhibitors of Inflammasome Signaling: IL-1-beta AlphaLISA Primary Screen; THP-1 LPS/ATP IL-1B secretion, AlphaLISA, 16 h; active compounds read low; activity change, % at 57.5 µM; 4.7% of 360,000 active; in the data active means activity change below about -50%; inconclusive means mostly about -30% to -49%
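THP-1 cells pretreated 1 hr with compounds (up to 57.5 uM final), then stimulated with LPS (250 ng/mL final) plus ATP (1.25 mM final); secreted IL-1B measured by AlphaLISA after 16 hr, decreased signal indicating inhibition.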
TDP1 cell CPT – qHTS for Inhibitors of human tyrosyl-DNA phosphodiesterase 1 (TDP1): qHTS in cells in presence of CPT; chicken DT40 Tdp1-/-;hTDP1 cells + 20 nM CPT, ATP luminescence, 48 h; Potency, µM (titrated, usually from 46.2 µM), actives largely listed as inhibitors; 12% of 420,000 active; further: nearly all actives have a fitted effect of over 55% in size
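Cell growth measured by CellTiter-Glo luminescence after a minimum 48 h, 37 C compound exposure with 20 nM CPT in Tdp1-knockout DT40 cells stably expressing hTDP1, seeded 400/well; qHTS titration format.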
DT40 TDP1 no CPT – qHTS for Inhibitors of human tyrosyl-DNA phosphodiesterase 1 (TDP1): qHTS in cells in absence of CPT; Potency, µM (series often up to 46.2 µM), hits mostly inhibitors; DT40 Tdp1-/- hTDP1 cells, no CPT, ATP luminescence, 48 h; 15% of 420,000 active; further: nearly all actives have a fitted effect of over 55% in size
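No-CPT arm: Tdp1-/-;hTDP1 DT40 cells (400/well) plus compounds, incubated ≥48 hr at 37 °C. Readout CellTiter-Glo luminescence.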
Of the large screens only hits and unclear results are named; the others gave an inactive call. Unless noted, the call rests on the fitted dose curve; in most records, active means well fitted curve in the direction sought with a large enough effect; inconclusive means small, poorly fitted or top-dose-only effect, or another doubt; inactive means no such curve, though single readings can be large; an effect the other way counts as inactive or inconclusive.

CNCC(C)COc1ccccc1OCc1ccccc1 (configuration not stated)	TDP1 cell CPT inconclusive, DT40 TDP1 no CPT inconclusive
N#C/C(=C(O)\C=C\c1ccccc1)c1nc2ccccc2[nH]1	DT40 TDP1 no CPT inconclusive
NC(=S)N/N=C/c1ccccc1OC(=O)/C=C/c1ccccc1	IL-1B inflam inh inconclusive, TDP1 cell CPT 5.17µM, DT40 TDP1 no CPT 0.517µM
CC(=O)Nc1nc(-c2cccc3ccccc23)cs1	TDP1 cell CPT 15µM, DT40 TDP1 no CPT inconclusive
COc1ccccc1N1CCN(C(=O)CSc2ncccc2-c2nc3ccccc3[nH]2)CC1	TDP1 cell CPT 15µM, DT40 TDP1 no CPT inconclusive
CN(Cc1ccc(OCC(O)CN(C)Cc2ccccc2)cc1)Cc1nccn1C (configuration not stated)	TDP1 cell CPT inconclusive, DT40 TDP1 no CPT inconclusive
CC(Cc1cccnc1)NC(=O)c1cc(COc2c(F)cccc2F)on1 (configuration not stated)	TDP1 cell CPT inconclusive, DT40 TDP1 no CPT inconclusive
CC(C)C1CC(CCNCc2ccc3c(c2)OCO3)(c2ccccc2)CCO1 (configuration not stated)	HT1080 IDH1KD tx 25.9µM, HT1080NT lethal 18.4µM, IL-1B inflam inh -68.6, TDP1 cell CPT inconclusive, DT40 TDP1 no CPT inconclusive
N#Cc1ccc(C(C(=O)NCc2ccccc2)n2c(=O)c(-c3cc4ccccc4[nH]3)nc3ccccc32)cc1 (configuration not stated)	TDP1 cell CPT 11.6µM, DT40 TDP1 no CPT 9.2µM
Cc1cccc(OCCNc2cc(N3CCN(C)CC3)ccc2[N+](=O)[O-])c1	IL-1B inflam inh inconclusive, TDP1 cell CPT inconclusive, DT40 TDP1 no CPT 23µM
CC(=O)O/N=C(\N)c1ccc(-c2csnn2)cc1	none
CCCCOC(=O)n1c(=S)oc2cc(Cl)ccc21	IL-1B inflam inh inconclusive, TDP1 cell CPT 8.2µM, DT40 TDP1 no CPT 23µM
COc1ccc(NC(=O)c2c(NCc3cccs3)sc3c2CCCCC3)c(OC)c1	TDP1 cell CPT inconclusive, DT40 TDP1 no CPT 15µM (no result: HT1080 IDH1KD tx, HT1080NT lethal, IL-1B inflam inh)
COc1ccc(NC(=O)N2CCC(C(=O)c3ccc4c(c3)OCCO4)CC2)cc1	DT40 TDP1 no CPT inconclusive
CCCCNc1nc2c(c(=O)n(Cc3ccc(Cl)cc3)c(=O)n2C)n1C	TDP1 cell CPT 21µM, DT40 TDP1 no CPT 16µM (no result: HT1080 IDH1KD tx, HT1080NT lethal, IL-1B inflam inh)
CC1(C(=O)NCCc2ccccc2)Cc2c(-c3ccccc3)ccnc2O1 (configuration not stated)	HT1080 IDH1KD tx inconclusive, IL-1B inflam inh -59, TDP1 cell CPT 21µM, DT40 TDP1 no CPT inconclusive
O=C(NC(=S)Nc1nc(-c2ccccc2)cs1)c1ccco1	TDP1 cell CPT inconclusive
COc1ccccc1C(OC(=O)c1cccs1)C(=O)NCc1ccco1 (configuration not stated)	TDP1 cell CPT 18µM, DT40 TDP1 no CPT inconclusive
NC(=O)c1ccccc1N/C=C/C(=O)c1ccc(F)cc1	TDP1 cell CPT inconclusive, DT40 TDP1 no CPT 14.6µM
O=C1N(CN2CCOCC2)c2ccccc2C12OCC(CCl)O2 (configuration not stated)	none
Cc1ccc(N(CN2CCCC2=O)C(=O)c2ccc(C)c(C)c2)cc1	TDP1 cell CPT 8.2µM, DT40 TDP1 no CPT 7.3µM
COc1ccc(/C=C/CN2CCC(n3nccc3NC(=O)C3CCCC3)CC2)cc1	IL-1B inflam inh inconclusive
CCCCNC(=O)C(C)N(CCN(C)C)C(=O)CCCN1C(=O)NC(c2ccc([N+](=O)[O-])cc2)C(C(=O)OCc2ccccc2)=C1C (configuration not stated)	HT1080 IDH1KD tx inconclusive, HT1080NT lethal inconclusive, IL-1B inflam inh -78.8, TDP1 cell CPT 18.4µM, DT40 TDP1 no CPT 23.1µM
COC(=O)C1CCN(S(=O)(=O)c2ccc(OC)cc2)CC1	none
CCCN1CCC(N2CCN(c3ccc([N+](=O)[O-])cc3)CC2)CC1	TDP1 cell CPT inconclusive, DT40 TDP1 no CPT 21µM
CCc1ccc(C=O)cc1	none (no result: HT1080 IDH1KD tx, HT1080NT lethal, IL-1B inflam inh)
COc1cccc(/C=C(/C(=O)OCC(=O)NC2CCCC(C)C2C)c2ccccc2)c1 (configuration not stated)	HT1080 IDH1KD tx inconclusive, HT1080NT lethal inconclusive, IL-1B inflam inh -65.2, TDP1 cell CPT inconclusive, DT40 TDP1 no CPT 20.6µM
COc1ccc(-c2nn3c(-c4ccc(F)cc4)nnc3s2)cc1	IL-1B inflam inh inconclusive, DT40 TDP1 no CPT inconclusive
CC(C)CN1CC[C@@]2(CCCN(S(=O)(=O)c3ccccc3)C2)C1	none (no result: HT1080 IDH1KD tx, HT1080NT lethal, IL-1B inflam inh)
O=C(CCOc1ccccc1)Nc1ccc(Cl)c(S(=O)(=O)N2CCOCC2)c1	IL-1B inflam inh -71.8, TDP1 cell CPT inconclusive, DT40 TDP1 no CPT inconclusive
O=c1cc(-c2ccccc2Cl)oc2cccc(O)c12	none
Cc1cc(C(=O)OC(C)C(=O)Nc2nc(-c3ccccc3)cs2)c(C)o1 (configuration not stated)	HT1080NT lethal inconclusive
O=C(COC(=O)c1ccc(O)cc1O)Nc1ccc2ccccc2c1	TDP1 cell CPT 15µM, DT40 TDP1 no CPT 13µM
O=C(CCn1ccnc1)Nc1nc2ccccc2[nH]1	none
c1ccc(-c2nc(-c3ccco3)cs2)nc1	TDP1 cell CPT 15µM, DT40 TDP1 no CPT 16µM
O=C(CNC(=O)c1ccccc1)N/N=C/C=C/c1ccccc1	none
COc1cc(-c2ccno2)ccc1S(=O)(=O)N1CCN(c2cccc(Cl)c2)CC1	TDP1 cell CPT 23µM, DT40 TDP1 no CPT inconclusive (no result: HT1080 IDH1KD tx, HT1080NT lethal, IL-1B inflam inh)
COc1ccccc1NC(=O)Nc1nc(CC(=O)N2CCN(c3ccc(F)cc3)CC2)cs1	TDP1 cell CPT inconclusive, DT40 TDP1 no CPT inconclusive
COc1ccccc1Nc1nc(N)nc(CCl)n1	HT1080 IDH1KD tx 12µM, HT1080NT lethal 23µM, IL-1B inflam inh -100, TDP1 cell CPT 18µM, DT40 TDP1 no CPT 13µM
CC(C(=O)Nc1ccc(C#N)cc1)N(C)CC(=O)Nc1ccccc1Br (configuration not stated)	HT1080 IDH1KD tx 23.1µM, HT1080NT lethal inconclusive, TDP1 cell CPT inconclusive, DT40 TDP1 no CPT inconclusive

Screening data as filed in PubChem BioAssay.
